D1 potentiator = potentiators of human D1 dopamine receptor. P21728. HEK293 TREx D1 cells, calcium flux, dopamine EC20 potentiation. potentiation, % at 10 µM. 360,000 compounds, 0.036% hits. AID 504651; in the data active = potentiation above about 30%
TRPV1 potentiator = enhances activation of the human vanilloid receptor TRPV1; TRPV1-expressing cells, Fluo-8 calcium influx, capsaicin EC20 potentiation; 320,000 compounds, 0.02% hits; potentiation, % at 8.33 µM; Q8NER1; in the data active = potentiation above about 80%; inconclusive = between about 30% and that limit
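TRPV1-expressing cells were cultured overnight at 35.5C and loaded with Fluo-8 calcium dye for 40 to 90 min at room temperature. After a 10 s baseline, compound was added and calcium influx was read kinetically for 3 min (ex 480/em 520 nm).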
D1 antagonist = blocks dopamine activation of the human D1 receptor; HEK293 TREx D1 cells, calcium flux, dopamine EC80; stronger effect = lower value; 360,000 compounds, 3.2% hits; P21728; activity change, negative = inhibition, % at 10 µM; in the data active = activity change below about -30%
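Tetracycline-induced HEK293 Trex D1 cells, force-coupled to calcium, dye-loaded; compounds added and read 180 s, then EC80 dopamine added and calcium flux tracked kinetically another 180 s.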
D1 agonist = activates the human D1 dopamine receptor. P21728. HEK293 T-REx D1 cells, calcium flux, agonist mode. activation, % at 2 µM. 360,000 compounds, 1% hits. AID 504660; in the data active = activation above about 30%
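Inducible HEK293 T-REx D1 cells, force-coupled to calcium signalling, were plated at 4000 cells/well with tetracycline and held overnight at 30 C. After no-wash calcium dye loading, compound-evoked calcium rise over 180 s flagged agonists.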
TRPV1 agonist = human TRPV1 agonism; AID 540275; activation, % at 8.33 µM; TRPV1-expressing cells, Fluo-8 calcium influx, agonist mode; Q8NER1; 320,000 compounds, 0.19% hits; in the data active = activation above about 80%; inconclusive = between about 30% and that limit
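Fluo-8 calcium influx in TRPV1-expressing cells, kinetic read (ex 480/em 520 nm). Compound added and read 3 min for agonist activity, followed by capsaicin at EC20 final and 2 min further read for enhancement.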
Numbers stand for hits; n = inactive; u = inconclusive; x = no result given; ! = not active in a repeat. Rows were chosen to be rich in hits. Some 4.2% of all compounds tested hit in one or more screens of this group.

SMILES	D1 potentiator	TRPV1 potentiator	D1 antagonist	D1 agonist	TRPV1 agonist
O=C(NCCS(=O)(=O)NCCc1ccccc1)c1ccc2c(c1)OCO2	n	n	n	n	u
CC1CN(S(=O)(=O)c2ccc(C(=O)OCc3ccc(C#N)cc3)cc2)CC(C)O1 (stereo not given)	x	n	n	33.6	n
COC(=O)c1ccc(CNCC(O)COc2ccc(-c3ccccc3)cc2)cc1 (stereo not given)	n	n	n	n	n
CCOc1ccc(CC(=O)Nc2cccc(-c3ccc4nnc(C)n4n3)c2)cc1	n	n	-32	n	n
COc1ccc(-n2c(SCC(=O)NCC3CCCO3)nc3c([nH]c4ccccc43)c2=O)cc1 (stereo not given)	n	n	-31	n	n
Cc1c(C)c2cc3c(c(C)c2oc1=O)OCN(CCc1ccccc1)C3	n	x	n	n	x
CCOC(=O)C1CCCN(c2c(C(=O)c3ccccc3)cnc3ccc(F)cc23)C1 (stereo not given)	n	x	n	n	x
C/C(=N\NC(=O)c1cc(C)nc2ccccc12)c1cccs1	n	x	n	n	x
Cn1cc(-c2cc3n(n2)CCC(=O)N3CCCC(=O)NCc2ccc(Cl)cc2)c2ccccc21	n	x	n	n	x
O=C(Nc1ccc2c(c1)CCCN2C(=O)c1ccco1)c1cc([N+](=O)[O-])ccc1Cl	n	n	-42	n	n
COc1ccc(NC(=O)Cn2c(=O)n(-c3ccc(C)cc3)c(=O)c3c2cnn3C)cc1	n	x	n	n	x
COc1ccc(CNC(=O)c2cnc3ccc(C)cn3c2=O)cc1	n	x	n	n	x
CC(=O)c1cc(-c2ccc(F)cc2)n(CCC(=O)Nc2cccnc2)c1C	n	n	n	n	81.4
Cc1ccc(NC(=O)Nc2ccc(F)c(Cl)c2)cc1	n	n	x	n	n
Cc1cc(=O)n2[nH]c(NC(=O)c3cccc(Cl)c3)nc2n1	n	x	n	n	x
Cc1nc(-c2ccc(S(=O)(=O)N3CCN(c4ccccc4F)CC3)cc2)co1	n	x	-34	n	x
CCn1cc(Br)c(C(=O)Nc2ccccc2C(=O)OC)n1	n	n	-36	n	u
Cc1ccc(-n2nc(C)c3c(C)c(CCC(=O)NCc4ccco4)c(C)nc32)cc1	x	n	n	n	82
CC(C)S(=O)(=O)c1csc(C(=O)Nc2ccc(F)cc2)c1N	n	n	-56	n	u
COc1ccc(CC(=O)Nc2ccc(S(=O)(=O)N(C)C3CCN(C)CC3)cc2)cc1	n	n	n	n	n
N#C/C(=N\Nc1cccc([N+](=O)[O-])c1)C(=O)c1ccc(Br)cc1	n	n	-34	n	n
COc1ccc(C)cc1N(C(=O)c1snc(C(N)=O)c1N)C(C(=O)NC1CCCC1)c1ccc(F)cc1 (stereo not given)	n	n	n	n	99
CCCC1=NN2C(=N)/C(=C\c3cc(C)n(-c4cc(C)cc(C)c4)c3C)C(=O)N=C2S1	n	n	-60.3	40.0	n
CC1CCCC(C)N1C(=O)CSc1nnnn1-c1cccc2c1CCCC2 (stereo not given)	n	n	n	n	u
COc1ccccc1NC(=O)c1cc2c(=O)n(Cc3cccs3)ccc2nc1C	n	x	-39.7	n	x
SMILES	D1 potentiator	TRPV1 potentiator	D1 antagonist	D1 agonist	TRPV1 agonist
Cn1cnc(C(=O)N2CCN(c3ccccc3)CC2)c1C(=O)N1CCN(c2ccccc2)CC1	n	n	-39	n	n
O=C(CSc1nnnn1-c1cccc2c1CCCC2)N1CCOCC1	n	n	n	70	n
CC(C)Cn1c(N)c(C(=O)CSc2ccc3c(c2)OCCO3)c(=O)n(C)c1=O	n	n	-33	n	n
Cn1cc(-c2cc3n(n2)CCC(=O)N3CCCC(=O)NCc2ccccc2Cl)c2ccccc21	n	x	-47.9	n	x
COc1ccc(-c2noc(N3CCC(C(=O)Nc4ccccc4Cl)CC3)n2)cc1	n	n	-33.6	n	n
Cc1c(N=C2SC(CC(=O)Nc3ccccc3)C(=O)N2CCN2CCOCC2)c(=O)n(-c2ccccc2)n1C (stereo not given)	n	n	-51	n	n
CCOC(=O)c1c(C)[nH]c(C)c1S(=O)(=O)N1CCCC(C(=O)Nc2cc(C)ccc2C)C1 (stereo not given)	n	x	n	n	x
Cn1c(=O)n(C)c2cc(/C=C(/C#N)C(=O)NCc3ccco3)ccc21	n	n	n	n	n
O=C(NCC(c1ccc2c(c1)OCO2)N1CCN(c2ccccc2)CC1)C(=O)Nc1ccc(F)cc1 (stereo not given)	n	x	n	n	x
NC(=O)c1ccc[n+](CC(=O)c2ccccc2)c1	n	n	n	n	n
CCc1ccc(NC(=O)c2ccc(-c3ccccc3)s2)cc1	n	x	n	n	x
c1ccc(Cc2nnc3sc(Nc4ccccc4)nn23)cc1	n	n	-44.6	n	u
O=C(NCCS(=O)(=O)NCc1ccccc1)c1ccccc1	n	n	n	n	n

High-throughput results (PubChem BioAssay)
